Screening data deposited in PubChem BioAssay by Broad Institute.
miR122 inh: activators of miR-122 sensor in Huh7 cells; Huh7 psiCHECK-miR122 Renilla luciferase sensor, 48 h; activation, % at 12.5 µM; actives 0.14% (n = 340,000);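 active means mean activation of 30% or more, with every replicate also reaching 30%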;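 further: 0% = median of neutral control wells and 100% = median of positive control wells; higher luciferase signal means stronger suppression of miR-122 activity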
Numbers without * were called inactive. The entries come from a sample that favours hits as a whole.

SMILES	miR122 inh
C[C@@H]1CN([C@H](C)CO)C(=O)c2cc(-c3cccc(F)c3)cnc2O[C@H]1CN(C)C(=O)c1cccc(F)c1	0
CO[C@H]1CN(C)C(=O)c2ccc(NC(=O)Nc3cccc(F)c3)cc2OC[C@@H](C)N(C)C[C@H]1C	-2
COCC(=O)N(C)C[C@H]1Oc2cc(-c3ccccc3)ccc2S(=O)(=O)N([C@H](C)CO)C[C@@H]1C	-6
C[C@H](CO)N1C[C@H](C)[C@@H](CN(C)CC2CCOCC2)Oc2ncc(-c3ccc(F)cc3)cc2C1=O	2
C[C@H]1CN([C@@H](C)CO)S(=O)(=O)c2ccc(-c3ccc(C#N)cc3)cc2O[C@H]1CN(C)C(=O)C1CC1	-11
CCS(=O)(=O)Nc1ccc2c(c1)C(=O)N(C)C[C@@H](OC)[C@H](C)CN[C@@H](C)CO2	-1
CC(C)CC#Cc1ccc2c(c1)O[C@H](CN(C)C(=O)NC1CCCC1)[C@H](C)CN([C@H](C)CO)S2(=O)=O	-4
C[C@H](O)C#Cc1cnc2c(c1)C(=O)N([C@@H](C)CO)C[C@H](C)[C@H](CN(C)Cc1cncnc1)O2	6
C[C@H](CO)N1C[C@H](C)[C@H](CN(C)S(=O)(=O)c2ccccc2)Oc2ncc(C#CC3(O)CCCC3)cc2C1=O	4
O=S(=O)(Nc1ccncc1)c1ccc(Cl)cc1	-119
C[C@@H]1CN([C@H](C)CO)S(=O)(=O)c2ccc(-c3ccc(C(=O)N(C)C)cc3)cc2O[C@@H]1CN(C)C(=O)C1CCC1	43*
Cc1ccc(S(=O)(=O)N2CC[C@@H]3[C@@H](CO)Nc4ccc(-c5ccccc5F)cc4[C@@H]32)cc1	-154
CCCNC(=O)N(C)C[C@H]1Oc2ncc(C#CC(C)C)cc2C(=O)N([C@H](C)CO)C[C@@H]1C	7
O=C(c1cccnc1)N1C[C@H]2[C@@H](c3ccccc31)[C@H](CO)N2C(=O)Nc1ccccc1Cl	40*
COc1ccc(C(C(=O)NC2CCCCC2)N(C(=O)CCl)c2cccc(Cl)c2)cc1 (stereo not drawn)	55*
C[C@@H]1CN([C@@H](C)CO)C(=O)Cc2cc(NC(=O)Nc3cccc4ccccc34)ccc2O[C@@H]1CN(C)C(=O)NC1CCCCC1	-167
C[C@H](CO)N1C[C@H](C)[C@@H](CN(C)C(=O)C2CCCCC2)Oc2ncc(C#CCc3ccccc3)cc2C1=O	-36
C[C@@H]1CN([C@@H](C)CO)S(=O)(=O)c2ccc(-c3ccc(C(=O)N(C)C)cc3)cc2O[C@H]1CN(C)C	6
Cc1ccc(S(=O)(=O)c2ccc([N+](=O)[O-])cn2)cc1	33*
COc1ccc(-c2cnc3c(c2)C(=O)N([C@H](C)CO)C[C@@H](C)[C@H](CN(C)Cc2ccccn2)O3)cc1	-3
C[C@H](CO)N1C[C@H](C)[C@@H](CN(C)Cc2ccccn2)Oc2cc(C#CC3CC3)ccc2S1(=O)=O	-54
C[C@@H]1CN([C@@H](C)CO)S(=O)(=O)c2ccc(Br)cc2O[C@@H]1CN(C)CC1CCOCC1	6
O=C(Cc1cccc2ccccc12)Nc1ccc(OC(F)F)c(Cl)c1	-94
c1cnc(N2CCN(Cc3c[nH]c4ccccc34)CC2)nc1	38*
C[C@@H]1CN([C@@H](C)CO)S(=O)(=O)c2ccc(-c3ccccc3)cc2O[C@@H]1CN(C)C(=O)CC1CC1	7
SMILES	miR122 inh
Cc1ccc(NC(=O)c2nc(C)n(-c3ccc([N+](=O)[O-])cc3)n2)cc1	43*
C[C@H](CO)N1C[C@H](C)[C@H](CN(C)S(=O)(=O)c2ccc(F)cc2)Oc2ncc(/C=C/c3ccccc3)cc2C1=O	7
COCC(=O)N(C)C[C@H]1Oc2cc(-c3cccc(F)c3)ccc2S(=O)(=O)N([C@H](C)CO)C[C@@H]1C	-9
COc1cccc(NC(=O)N(C)C[C@H]2Oc3ncc(C#Cc4cccnc4)cc3C(=O)N([C@H](C)CO)C[C@@H]2C)c1	-6
COc1ccc2[nH]c3c4c(ccc3c2c1)C(=O)C=CC4=O	42*
COCC(=O)N(C)C[C@H]1Oc2cc(C#Cc3cccnc3)ccc2S(=O)(=O)N([C@@H](C)CO)C[C@@H]1C	55*
COCC#Cc1cnc2c(c1)C(=O)N([C@H](C)CO)C[C@H](C)[C@H](CN(C)C(=O)Nc1c(C)noc1C)O2	-22
Cc1ccc(Cn2c(NS(=O)(=O)c3ccccc3)nc3ccccc32)cc1	-106
C[C@@H]1CN([C@@H](C)CO)C(=O)c2cccc(NC(=O)Nc3ccc(F)cc3)c2O[C@H]1CN(C)Cc1ccc(C(F)(F)F)cc1	-91
Oc1ccc(-c2nc(-c3ccc(O)c(O)c3)cs2)cc1	30*
Cc1ccc(-c2ccc3c(c2)O[C@H](CN(C)Cc2cccc(C(=O)O)c2)[C@H](C)CN([C@H](C)CO)S3(=O)=O)cc1	-16
COCC(=O)Nc1ccc2c(c1)OC[C@@H](C)NC[C@H](C)[C@H](OC)CN(C)C2=O	-1
C[C@H]1CN([C@@H](C)CO)S(=O)(=O)c2ccc(-c3cncnc3)cc2O[C@@H]1CN(C)C(=O)Cc1cccnc1	1
C[C@H](CO)N1C[C@H](C)[C@@H](CN(C)Cc2cccc(F)c2)Oc2ncc(Br)cc2C1=O	-7
